# Pf growth 96h: P. falciparum growth inhibition at 96 hour, primary screen for plastid delayed-death inhibitors; hit rate 6.9% among 320,000; Potency, µM (series often up to 28.7 µM), without a hit: top-dose activity change, negative = inhibition, actives largely listed as inhibitors; AID 504834; P. falciparum luciferase reporter growth, 96 h; note: potency is the fitted concentration of half-maximal effect; % is set by controls: 0 for no effect and ±100 for the full control effect
#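 Parasite growth measured via integrated firefly luciferase reporter in P. falciparum. Infected erythrocytes at 2% hematocrit, 0.05% parasitemia final were treated 96 hours at 37 C under 5% CO2, and luminescence was read.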
# HCMV inh: blocks human cytomegalovirus replication; HFF cells, HCMV-luciferase reporter, 72 h; stronger effect = lower value; activity change, negative = inhibition, % at 57.5 µM; hit rate 4.5% among 410,000; AID 1259415; in the data active = activity change below about -60%; inconclusive = no clear call, values can overlap the other calls; inactive = above about -39%; note: % is set by controls: 0 for no effect and ±100 for the full control effect
#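 Luciferase read-out from HCMV-luciferase-infected HFFs (MOI 1 PFU/cell) 72 h post infection at 37C; compounds added after 16 h cell attachment; activity normalized between buffer-only basal and Salinomycin (10uM) inhibitor controls.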
# Sm TGR block: S. mansoni TGR enzyme inhibition | Potency, µM (highest dose often 114 µM), inactives show top-dose activity change, negative = inhibition, most hits filed as inhibitors | AID 485364 | hit rate 3% among 360,000 | Q962Y6 | purified TGR, DTNB reduction, TNB absorbance 405 nm; note: potency is the fitted concentration of half-maximal effect; % is set by controls: 0 for no effect and ±100 for the full control effect; nearly all actives have a fitted effect of over 60% in size
#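 TGR 20 nM + NADPH 100 uM (dispensed conc.), cpd preinc 15 min RT; start with NADPH (500 uM addition) then DTNB (15 mM addition). Kinetic TNB absorbance, 405 nm filter. Four-parameter Hill fit across titration.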
# Pf growth 48h: inhibits P. falciparum growth in the first generation, 48 h; hit rate 5.9% among 310,000; P. falciparum luciferase growth in erythrocytes, 48 h; Potency, µM (titrated, usually from 28.7 µM), inactives show at the highest dose activity change, negative = inhibition, most hits filed as inhibitors; note: potency is the fitted concentration of half-maximal effect; % is set by controls: 0 for no effect and ±100 for the full control effect
#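 Erythrocytes infected with P. falciparum carrying an integrated firefly luciferase reporter (2% hematocrit, 0.1% parasitemia final) were exposed to compounds in RPMI 1640 with 0.5% Albumax at 37 C, 5% CO2. Growth inhibition was scored as reduced luminescence.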
# SARS PLpro yeast: inhibitors of SARS-CoV papain-like protease in yeast. S. cerevisiae expressing SARS-CoV PLpro, growth rescue. Potency, µM (titrated, usually from 32.9 µM), without a hit: at the top dose activity, positive = growth rescue, actives largely listed as activators. AID 485353. hit rate 0.19% among 330,000; calls by dose curve; note: potency is the fitted concentration of half-maximal effect; 0% is about no effect; nearly all actives have a fitted effect of over 55% in size
# HCV inh: inhibitors of hepatitis C virus infection; Potency, µM (highest dose often 41.8 µM), for the others: at the highest dose activity change, negative = inhibition, usual class: inhibitors; Huh7.5.1 HCVcc-Cre infection, luciferase reporter, 44 h; hit rate 3.4% among 340,000; note: potency is the fitted concentration of half-maximal effect; % is set by controls: 0 for no effect and ±100 for the full control effect
#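 A cell-based infection assay in which seeded cells (1,000 per well) receive test compound after 4 h, are inoculated with HCVcc-Cre at approximately 0.5 moi, and are incubated 44 h before luminescence detection.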
# Starred values were filed as active, the others as inactive; u = inconclusive; x = no result given; ! = not confirmed by another sample; [ ] = remark or other dose. Compounds with a hit are over-represented: about 15% of the library has one in this group of screens. Unless noted, calls come from the whole dose curve; as a rule, active = well fitted curve in the direction sought with a large enough effect; inconclusive = small, poorly fitted or top-dose-only effect, or another doubt; inactive = no such curve, though single readings can be large; an effect the other way counts as inactive or inconclusive.
SMILES,Pf growth 96h,HCMV inh,Sm TGR block,Pf growth 48h,SARS PLpro yeast,HCV inh
Cc1cccc(C(C)C)c1NC(=O)c1cccnc1,11.7µM*,3.5,-10.0%,14.5%,1.6%,2.4%
Cc1cc(C)c(Cn2c3ccccc3c3cnn(CC(=O)NCc4ccccn4)c(=O)c32)c(C)c1,-4.1%,-62.5*!,0.8%,u,-3.0%,u
c1ccc(-n2nnnc2NCCc2c[nH]c3ccccc23)cc1,u,1.1,u,u,3.9%,-21.1%
O=C(C1=C[C@@H](C2CCCCC2)C[C@@H](OCc2ccc(CO)cc2)O1)N1CCN(Cc2ccccc2)CC1,4.15µM*,-14.6,0.0%,4.15µM*,-3.8%,-17.9%
Cc1ccccc1NC(=O)N1CCCC(c2nc(-c3ccc(C(C)C)cc3)no2)C1 (configuration not stated),-8.3%,-20.3,-1.7%,-15.3%,-6.5%,12.6µM*
CC1C(=O)N(Cc2ccc(F)cc2)c2ccccc2N1C(=O)c1c(F)cccc1F (configuration not stated),11.7µM*,-72.9*,-5.5%,u,-5.7%,u
CC(C)C(OC(=O)c1cccs1)C(=O)NCc1ccccc1 (configuration not stated),-4.1%,-27.2,0.1%[57.1 µM],31.5%,-1.1%,12.8%
O=C(/C=C/Sc1ccccc1)c1ccc(Cl)cc1,u,-76.3*,31.6µM*,x,-16.4%,-59.0%
O=C(CCn1nc(-c2ccc(Cl)cc2)c2ccccc2c1=O)Nc1cccnc1,137.3%,-65.5*,-6.2%,u,0.2%,u
Oc1ccc(Cl)cc1CNCc1cccc2ccccc12,0.928µM*,-18.9,4.3%,0.415µM*,0.3%,4.4%
O=C(c1cccnc1)N1C2CCC1CC(O)(c1ccc(F)cc1)C2 (configuration not stated),69.9%,23.9,-0.7%,-2.2%,-1.3%,20.1%
Cc1ccc(SCCc2ccc(C)nc2)cc1,-21.5%,-18.9,3.3%,42.0%,-7.6%,28.4%
CCCc1cc(=O)[nH]c(SCC(=O)Nc2cc(S(=O)(=O)N3CCCCC3)ccc2C)n1,u,-33.5,-14.2%,u,1.8%,-14.4%
CC1CC(C)(C)Nc2ccc(N=O)cc21 (configuration not stated),-0.9%,-60.0*,14.1µM*,u,-4.8%,u
C/C(=N\NC(=O)CN(c1ccc(Oc2ccccc2)cc1)S(C)(=O)=O)C(C)(C)C,47.5%,25.4,-1.2%,u,-1.9%,24.4%
COc1ccc(C2C(C(=O)c3ccco3)=C(O)C(=O)N2CCc2ccccc2)cc1OC (configuration not stated),159.0%,17.1,4.4%,u,-4.8%,11.4%
CCOc1cc(C(=S)N2CCOCC2)ccc1OS(=O)(=O)c1ccc(NC(C)=O)cc1,-23.5%,-82.8*,9.7%,0.0%,-1.9%,7.08µM*
CN(/N=C/c1ccc(-c2ccc([N+](=O)[O-])cc2)o1)c1ccccc1,-8.2%,-17.5,-11.8%,42.7%,0.7%,u
Cc1cc(C)n(-c2nc3cc(Cl)c(Cl)cc3nc2Nc2c(C)cccc2C)n1,x,22.3,-2.3%,x,x,x
O=C(O)C1CCN(c2nc(-c3ccccc3)nc3c2oc2ccccc23)CC1,11.7µM*,-6.2,7.7%,u,-15.5%,-7.2%
COc1cc(OC)cc(C(C(=O)NC2CCCCC2)N(C(=O)c2ccno2)c2ccccc2)c1 (configuration not stated),-11.4%,10.9,-19.5%,u,1.5%,2.8%
CCOc1ccc(CCNC(=O)CN2C(=O)CCSc3ccccc32)cc1OCC,0.185µM*,-23.9,-9.5%,0.0%,-0.2%,-28.8%
O=C1N/C(=N\N=C\c2cccnc2)SC1Cc1ccc(SC(F)F)cc1 (configuration not stated),x,-84.7*,-8.5%,3.29µM*,5.5%,u
CCN1CCc2nc3ccccc3c(C(=O)Nc3ccc(F)cc3)c2C1,u,6.5,1.9%,2.08µM*,-0.7%,-13.0%
CCOC(=O)c1c(NC(=O)CSc2nnc(CNc3ccc(F)cc3)o2)sc(C(C)=O)c1C,1.65µM*,-26.6,-1.8%,-16.3%,-7.2%,u
SMILES,Pf growth 96h,HCMV inh,Sm TGR block,Pf growth 48h,SARS PLpro yeast,HCV inh
Cc1ccc2nc(SCc3nc(-c4ccc(Cl)cc4)no3)[nH]c2c1,x,-25.5,9.2%,x,x,x
CN1CCN(c2ccccc2NC(=O)c2ccc(-c3cccc(Cl)c3)o2)CC1,-15.7%,26.6,-5.4%,u,-4.0%,u
COc1ccccc1C(=O)NCC(=O)N1CCN(S(=O)(=O)c2ccccc2C(F)(F)F)CC1,8.28µM*,-27.7,-3.4%,u,6.2%,0.7%
O=C(/C=C/c1ccc2c(c1)OCO2)NCc1ccncc1,35.1%,64.4,-20.1%,28.9%,-0.4%,11.3%
CCOc1ccc(NC(=O)c2cccc(OC(=S)N3CCC(C)CC3)c2)cc1,11.7µM*,55.1,-4.0%,u,-5.5%,-7.4%
COc1cc(C2(C)SCCCS2)cc(OC)c1OC,x,0.2,x,x,x,x
CC(C)(C)Cc1c(-c2cccc(Br)c2)nc2ccc(Cl)cn12,x,-23.5,x,x,x,x
Cc1ccc(SCC(=O)N2CCN(S(=O)(=O)c3cccs3)CC2)cc1,x,8.1,x,x,-0.9%,-29.5%
NC(=O)NC(=O)C[n+]1cccc(/C=N/O)c1,10.4µM*,-16.1,6.8%,0.0%,2.2%,8.8%
Cc1ccccc1-n1cnc2c(sc3nc(N4CCOCC4)c4c(c32)CCCC4)c1=O,u,-89.1*,7.6%,10.4µM*,0.7%,17.8µM*
